Reference: PubChem BioAssay (NCI)
About 79,000 compounds went through this panel and 15% of them were active in at least one assay; those are over-represented in the sample as a whole. Cut-off read from the data, not from the text of the source: active = growth inhibition above about 70%; inactive = the rest.

How the values were obtained:
[1] = NCI Yeast Anticancer Drug Screen. Data for the rad50 strain (AID 155);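 note: 0% = growth of vehicle-only cultures of the same strain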; conditions: S. cerevisiae rad50 strain growth inhibition; at 50.0 µM; hits give high values
Outline: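 Compounds were tested on a yeast strain with an engineered DNA damage repair alteration; the reported value is growth inhibition normalised to vehicle treatment.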

[2] = NCI Yeast Anticancer Drug Screen. Data for the mec2-1 strain (AID 157); conditions: S. cerevisiae mec2-1 strain, at 50.0 µM, hits give high values
Outline: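 Mutant yeast (mec2-1) grown with compound; growth inhibition relative to vehicle control reported.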

[3] = NCI Yeast Anticancer Drug Screen. Data for the sgs1 mgt1 strain (AID 161);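 note: 0% = growth of cultures given vehicle only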; conditions: S. cerevisiae sgs1 mgt1 strain, at 50.0 µM, hits give high values
Outline: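 Growth of a repair-deficient yeast mutant was monitored after compound treatment and expressed as inhibition relative to vehicle-treated cultures.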

[4] = NCI Yeast Anticancer Drug Screen. Data for the cln2 rad14 strain (AID 165);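 note: 0% = growth equal to vehicle treated cultures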; conditions: S. cerevisiae cln2 rad14 strain, at 50.0 µM, hits give high values
Outline: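 Readout is yeast growth inhibition versus vehicle-treated controls, using a strain with cln2 and rad14 alterations exposed to compound.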

[5] = NCI Yeast Anticancer Drug Screen. Data for the bub3 strain (AID 167); conditions: S. cerevisiae bub3 mutant strain, at 50.0 µM, hits give high values
Outline: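 Growth of a checkpoint-deficient yeast mutant is measured after compound exposure. Values represent inhibition relative to vehicle.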

[6] = NCI Yeast Anticancer Drug Screen. Data for the mlh1 rad18 strain (AID 175); conditions: S. cerevisiae mlh1 rad18 strain growth inhibition; at 50.0 µM; hits give high values
Outline: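 Genetically defined yeast (DNA repair-deficient) exposed to compounds; growth inhibition determined relative to vehicle.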

Measured: growth inhibition

N#Cc1nn(CCCl)c(=O)c2ccccc12
inactive: [1] 28.7% | [2] 17.9% | [3] 10% | [4] 12.2% | [5] 12.2% | [6] 15.4%

O=C(O)CNC(=S)SCc1ccccc1
inactive: [1] 10% | [2] -11.9% | [3] -11.1% | [4] -35.8% | [5] 11.2% | [6] 10.8%

O=C(Nc1ccc(Cl)cc1)Nc1nnc(-c2cc([N+](=O)[O-])cc([N+](=O)[O-])c2)o1
inactive: [1] -2.1% | [2] 20.8% | [3] 28.8% | [4] -13.3% | [5] -32.6% | [6] -2.25%

COc1ccc(-c2cc(-c3ccccc3)n(C3OC(COC(C)=O)C(OC(C)=O)C(OC(C)=O)C3OC(C)=O)c(=S)c2C#N)cc1 (stereo unspecified)
inactive: [1] 5% | [2] -11.8% | [3] -8.6% | [4] -25.4% | [5] 26.5% | [6] -5.2%

Cc1cc2nc3ccc(=[N+](C)C)cc-3sc2cc1N
inactive: [1] -24.2% | [2] -39.8% | [3] -20.6% | [4] -14.2% | [5] -25.8% | [6] -24.1%

Brc1cc2c(cc1CC1CCCCO1)OCO2 (stereo unspecified)
inactive: [1] -6.5% | [2] -17.1% | [3] 1.4% | [4] -61.9% | [5] -4.9% | [6] 0.85%

O=C(NNc1c(F)c(F)c(C(F)(F)F)c(F)c1F)c1ccccc1
inactive: [1] 3.55% | [2] -19.1% | [3] -10.9% | [4] -64.3% | [5] -14.8% | [6] -19.1%

O=c1ccn2c(n1)OC1CC2OC1COC(c1ccccc1)(c1ccccc1)c1ccccc1 (stereo unspecified)
inactive: [1] -8.8% | [2] 4.15% | [3] 12.2% | [4] -17.4% | [5] 3.6% | [6] 10.3%

O=C(Nc1ccc2c(O)c(N=Nc3ccc(N=Nc4ccc(S(=O)(=O)O)cc4)cc3)c(S(=O)(=O)O)cc2c1)c1ccccc1
inactive: [1] 18.9% | [2] -5.8% | [3] 2.9% | [4] -9.1% | [5] 8.8% | [6] 14.7%

CCCCCCCCOc1ccc(Cl)cc1
inactive: [1] -2.95% | [2] -11.8% | [3] -5.35% | [4] -35.2% | [5] -21.6% | [6] -28.9%

C=CCOC(=O)CCCCC
inactive: [1] 5% | [2] -2.7% | [3] 2.65% | [4] 7.9% | [5] -3.65% | [6] 0.75%

CN/N=C(\C(=O)Nc1ccc([N+](=O)[O-])cc1[N+](=O)[O-])C1NC(=O)NC1=O (stereo unspecified)
inactive: [1] 23.8% | [2] 20.1% | [3] 1.95% | [4] 5.05% | [5] 15.9% | [6] -10.9%

CC(=O)NS(=O)(=O)c1ccc(N=C=S)cc1
inactive: [1] -7.25% | [2] 1.85% | [3] -12.8% | [4] -19.4% | [5] -2.9% | [6] -1.05%

C=CCNC(=S)Nc1ccccc1OCC
inactive: [1] 5.2% | [2] -3.8% | [3] -5.05% | [4] -68.5% | [5] -9.6% | [6] 0.2%

O=C1c2ccccc2CN1c1ccccc1
inactive: [1] -23% | [2] -25.6% | [3] -3.25% | [4] 6.45% | [5] -7.5% | [6] -2.7%

C=C(Br)CNC(=O)c1ccccc1
inactive: [1] 7.5% | [2] -3.45% | [3] -1.35% | [4] -39.4% | [5] 21.4% | [6] 5.2%

CCCCCCCCCC(=O)N/N=C/c1ccccc1O
inactive: [1] -4.3% | [2] 12.7% | [3] 19.2% | [4] -19.1% | [5] 19.9% | [6] 13.8%

CC1(C)Oc2ccc3c(=O)c(-c4ccccc4)c(-c4ccccc4)oc3c2C1C(=O)O (stereo unspecified)
inactive: [1] 12.5% | [2] -1.35% | [3] -17.6% | [4] 12.8% | [5] 0.25% | [6] 10.8%

CCN(CC)C(=S)SCCO
inactive: [1] -4.3% | [2] -11.2% | [3] 6.15% | [4] -9.7% | [5] -3.5% | [6] -1.65%

ClCCOC(c1ccc(Cl)cc1)c1ccc(Cl)cc1
inactive: [1] -1.6% | [2] 3.5% | [3] -4.55% | [4] -12.9% | [5] 0.45% | [6] 19.8%

Clc1ccc(-c2nnc(-c3ccncc3)o2)c(Cl)c1
inactive: [1] 18.1% | [2] -4.5% | [3] 17.9% | [4] -1.6% | [5] 27.2% | [6] 15.6%

CCOC(=O)CC1CC(C)(C(=O)OCC)C(=O)CC1=O (stereo unspecified)
inactive: [1] -21.1% | [2] -4.9% | [3] -11% | [4] 8.35% | [5] 7.5% | [6] 0%

Cc1cc2nc3c(=O)[nH]c(=O)nc-3n(CC(O)C(O)C(O)C(O)CO)c2cc1C (stereo unspecified)
inactive: [1] 33.5% | [2] 3.2% | [3] -14.4% | [4] 7.05% | [5] -7.7% | [6] 23.2%

CCCCCCCCCCC1OCC(C)(C)CO1
inactive: [1] 10.3% | [2] -12.2% | [3] 17.4% | [4] -7.5% | [5] 1.65% | [6] 11.4%

Cc1cccc2c1Oc1ccccc1C2NC(=O)OCCc1ccccc1 (stereo unspecified)
inactive: [1] -14.3% | [2] -8.25% | [3] -7.25% | [4] -9.15% | [5] -8.05% | [6] 1.25%

COc1ccc(N=C2C(=Nc3ccc(OC)cc3)N(c3ccccc3[N+](=O)[O-])C(=S)N2c2ccc(OC)cc2)cc1
inactive: [1] 3.6% | [2] -24% | [3] 10.7% | [4] -49.5% | [5] -1.35% | [6] -10.9%

O=c1onc2c3ccccc3ncn12
inactive: [1] 15.2% | [2] 7.6% | [3] -21.2% | [4] -11.4% | [5] -8.6% | [6] 0.65%

[N-]=[N+]=CC(=O)C1OC1c1ccc2ccccc2c1 (stereo unspecified)
inactive: [1] 0.8% | [2] 21.6% | [3] 0.8% | [4] 1.5% | [5] 14.3% | [6] 22.9%

C#CC(C)(C)CC
inactive: [1] 21.4% | [2] -16.4% | [3] 8.35% | [4] 19.8% | [5] -8.1% | [6] 17.4%

N#CC(c1cccs1)C1CCCCC1 (stereo unspecified)
inactive: [1] 9.4% | [2] -0.5% | [3] 2.05% | [4] -11.8% | [5] 2.65% | [6] -1.3%

COc1cc2c(-c3cc(OC)c(OC)c(OC)c3)cc(C)[n+](C)c2cc1OC
inactive: [1] 6.25% | [2] -9.2% | [3] -2.3% | [4] -15% | [5] -13.3% | [6] 1.8%

CCCC(=O)c1c(C)cc(C)cc1C
inactive: [1] -6.6% | [2] -19.7% | [3] -24.4% | [4] 9.45% | [5] -7.55% | [6] 11.1%

Cc1ccnc(N(C)CCN2CCCCC2)c1
inactive: [1] 2.75% | [2] 8.15% | [3] 7.3% | [4] -34.5% | [5] 12.4% | [6] -20.8%

C=CCN(CC=C)/N=N/c1nc[nH]c1C(N)=O
inactive: [1] 28.1% | [2] 8.55% | [3] 14.7% | [4] 5.75% | [5] -5.55% | [6] 22.1%

CCOC(=O)c1cccc(C(=O)OCC)n1
inactive: [1] 4.75% | [2] -2.35% | [3] 11.8% | [4] -1.65% | [5] 18.7% | [6] -14.6%

O=C(c1ccccc1)C1(Br)CCCCC1
inactive: [1] -2.1% | [2] 11.7% | [3] 19.8% | [4] -8.8% | [5] 15% | [6] 15.9%

O=c1nc(Sc2ccccc2)ccn1C1OC(CO)C(O)C1O (stereo unspecified)
inactive: [1] -11.5% | [2] -8.95% | [3] -1.45% | [4] 9.35% | [5] 6.55% | [6] 5.95%

O=C(CCCN1CCC(Nc2ccccc2)(c2nnnn2C2CCCCC2)CC1)c1ccc(F)cc1
inactive: [1] -7.05% | [2] -16.2% | [3] 0.3% | [4] 11.1% | [5] 1.25% | [6] 7.15%

Cc1c(C(=O)/C=C/c2ccc(N(C)C)cc2)c(=O)n(-c2ccccc2)n1C
inactive: [1] -7% | [2] -45.1% | [3] -36.1% | [4] -8.85% | [5] -29.7% | [6] -20.1%

COc1ccc(C(=Cc2cc(OC(C)=O)c3ccccc3c2OC(C)=O)c2ccc(OC)cc2)cc1
inactive: [1] 13.1% | [2] -8.8% | [3] -8% | [4] -15.9% | [5] 3.7% | [6] -0.5%

CCCC(=O)N(C)c1ccccc1
inactive: [1] 7.5% | [2] -11.1% | [3] -1.85% | [4] -29.4% | [5] 6.35% | [6] -8.35%
